We go through six molecules from PubChem BioAssay (NCATS).

Assay [1] has as its target Lysosomal acid glucosylceramidase (Homo sapiens) (UniProt P04062). The assay can be described thus: Glucocerebrosidase-p2 (AID 348; in the data active means potency below about 10 µM; further: potency means the concentration at half of the fitted maximal effect). As to conditions: purified GBA, blue fluorogenic substrate, 40 min. The essentials: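 Compounds titrated from 0.6 nM upwards against 0.2 nM enzyme in pH 5.9 citric acid/KH2PO4, taurocholate, tween-20; blue fluorogenic substrate 80 uM, 40 min room temperature, stopped and read Ex 365/Em 440 for AC50.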

A short description of assay [2]: AP1 Signaling Pathway (AID 357; active means well fitted curve in either direction with a large enough effect, not every such curve was filed as active; further: on the % scale 0 is the no-effect control and ±100 the full control effect). To be noted: ME-180 AP-1-bla reporter, EGF-induced, beta-lactamase ratio, 5 h; at 7.69 µM (top of the series) unless noted. The essentials: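 Cells are seeded overnight, exposed to compound titrations and an EC50 level of EGF for 5 hours at 37 °C, then loaded with CCF4 dye for 2.5 hours. Beta-lactamase activity under the AP-1 element is read as a blue/green ratio.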

Assay [3] in a line: Stat Signaling Pathway (AID 446; active means well fitted curve in either direction with a large enough effect, not every such curve was filed as active;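 further: ME-180 cervical cancer cells given 40 pM IL-6 alongside compound; SIE-controlled beta-lactamase reporter measured as 460/530 nm FRET emission ratio; on the % scale 0 is the no-effect control and ±100 the full control effect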). To be noted: ME-180 (cervical carcinoma) SIE beta-lactamase reporter, IL-6 stimulated, 5 h; at 7.69 µM (top of the series) unless noted. In outline: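 IL-6/STAT signaling read in ME-180 cells via an SIE beta-lactamase reporter. Stimulus was 40 pM IL-6 (its AC50) for 5 hrs, so both activation and inhibition register.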
In assay [4] the target is Glucocorticoid receptor (Homo sapiens) (UniProt P04150). Description: GR-GFP Redistribution (AID 450;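 active means compounds whose dose series gives a full or clear partial fitted curve of increased nuclear translocation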; further: potency means the concentration at half of the fitted maximal effect). To be noted: U2OS GR-GFP nuclear translocation, laser cytometry, 2 h.
Glucocorticoid receptor (Homo sapiens), sequence (P04150 whole entry, looked up): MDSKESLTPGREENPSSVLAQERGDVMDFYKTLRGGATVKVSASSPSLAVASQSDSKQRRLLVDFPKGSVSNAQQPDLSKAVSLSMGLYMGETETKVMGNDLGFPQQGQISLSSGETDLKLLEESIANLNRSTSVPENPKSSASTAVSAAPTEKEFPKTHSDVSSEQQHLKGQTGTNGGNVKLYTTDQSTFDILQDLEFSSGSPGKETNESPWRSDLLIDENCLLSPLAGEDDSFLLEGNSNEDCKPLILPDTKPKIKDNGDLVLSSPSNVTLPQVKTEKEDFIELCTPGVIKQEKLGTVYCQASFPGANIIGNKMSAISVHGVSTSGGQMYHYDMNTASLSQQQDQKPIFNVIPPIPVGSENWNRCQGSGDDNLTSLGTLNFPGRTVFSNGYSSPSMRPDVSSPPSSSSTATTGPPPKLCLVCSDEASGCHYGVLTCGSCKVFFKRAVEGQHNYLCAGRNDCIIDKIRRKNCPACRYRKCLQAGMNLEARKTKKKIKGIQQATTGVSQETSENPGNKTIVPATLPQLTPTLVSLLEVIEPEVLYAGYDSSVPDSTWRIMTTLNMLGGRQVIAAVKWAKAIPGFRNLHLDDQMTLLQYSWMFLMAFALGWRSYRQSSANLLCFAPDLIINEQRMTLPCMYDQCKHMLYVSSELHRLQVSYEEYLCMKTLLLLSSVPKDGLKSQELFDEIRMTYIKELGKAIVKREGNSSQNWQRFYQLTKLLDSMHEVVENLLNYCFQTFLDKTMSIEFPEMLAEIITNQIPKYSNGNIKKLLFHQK
Assay [5] shares this target. The assay can be described thus: GR-EFC Redistribution (AID 451; calls by dose curve; further: potency means the concentration at half of the fitted maximal effect). To be noted: CHO-K1 GR-EFC translocation, beta-gal luminescence, 2 h. In outline:
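Translocation of GR-ED fusion to nuclear EA restores b-gal, read by luminescence after 1 h room-temperature detection. Engineered CHO-K1 biosensor cells, 1,000/well, exposed 2 h at 37 C to titrations up to 46 uM final.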

In assay [6] the target is Mitogen-activated protein kinase 10 (Mus musculus) (UniProt Q61831). The assay can be described thus: JNK3 AlphaScreen Assay (AID 530; active means well fitted curve in either direction with a large enough effect, not every such curve was filed as active;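 further: kinase came from lysate of stimulated human HepG2 cells; signal reports phosphorylation of biotinylated GST-cJun 1-79 at Ser73 with 10 µM ATP; on the % scale 0 is the no-effect control and ±100 the full control effect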). To be noted: JNK3 lysate, c-Jun phosphorylation; series mostly up to 57.1 µM. In outline: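 Room-temperature AlphaScreen kinase assay; pre-activated HepG2 lysate as JNK3 source, biotin-GST-cJun(1-79) substrate, 10 uM ATP, compound 15 min preincubation.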
For orientation: In Alpha technology, singlet oxygen from a donor bead excites a nearby acceptor bead.

Assay [7] is described as follows: qHTS Assay for Lipid Storage Modulators (AID 1519; calls by dose curve). As to conditions: Drosophila S3 cells, BODIPY lipid droplet/cell ratio, laser cytometry, cells loaded with oleic acid; for activity change, negative = inhibition: at 57.5 µM (top of the series). The essentials: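 Cells seeded at 5,000 per well were treated with compounds over a concentration series and loaded with oleic acid (400 uM, as added). Lipid droplet fluorescence (488 nm excitation, 500-530 nm channel) was read by laser-scanning cytometry and normalized to 20 uM Triacsin C.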
(In qHTS, concentration-response curves come from the screen itself.)

The target in assay [8] is Dual specificity protein kinase CLK4 (Homo sapiens) (UniProt Q9HAZ1). The assay can be described thus: qHTS Assay for Inhibitors of CDC-like Kinase 4 (Kinase-Glo Assay) (AID 1770). Further: nearly all actives have a fitted effect of over 65% in size. Further: potency means the concentration at half of the fitted maximal effect. To be noted: recombinant Clk4, Kinase-Glo ATP depletion luminescence; series mostly up to 66.7 µM. In outline: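 Inhibition was judged from remaining ATP, measured by Ultra-Glo luciferase bioluminescence after Clk4 (25 nM) had acted on RS peptide at 1 uM ATP for 4.5 hours, room temperature.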
Dual specificity protein kinase CLK4 (Homo sapiens), sequence (Q9HAZ1 whole entry, looked up): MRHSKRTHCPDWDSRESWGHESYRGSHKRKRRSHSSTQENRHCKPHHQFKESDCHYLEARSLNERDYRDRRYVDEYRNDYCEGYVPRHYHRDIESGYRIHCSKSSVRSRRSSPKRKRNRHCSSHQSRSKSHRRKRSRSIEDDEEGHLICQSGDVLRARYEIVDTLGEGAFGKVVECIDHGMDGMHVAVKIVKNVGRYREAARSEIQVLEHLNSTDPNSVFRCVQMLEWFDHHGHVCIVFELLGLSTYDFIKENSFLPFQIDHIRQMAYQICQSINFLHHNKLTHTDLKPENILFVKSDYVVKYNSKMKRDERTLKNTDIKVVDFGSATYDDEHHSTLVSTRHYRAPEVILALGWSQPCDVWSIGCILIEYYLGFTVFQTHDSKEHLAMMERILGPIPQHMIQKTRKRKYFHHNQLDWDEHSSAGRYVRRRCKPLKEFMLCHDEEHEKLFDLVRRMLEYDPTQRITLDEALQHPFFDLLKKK

The target is the same in assay [9]. The assay can be described thus: qHTS Assay for Inhibitors of CDC-like Kinase 4 (ADP-Glo Assay) (AID 1771). Further: nearly all actives have a fitted effect of over 70% in size. Further: potency means the concentration at half of the fitted maximal effect. As to conditions: recombinant CLK4, ADP-Glo luminescence; series mostly up to 80 µM. In outline:
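Kinase reaction: Clk4 at 25 nM, RS repeat peptide substrate at 100 uM, ATP at 1 uM, 1 hr, room temperature. Product ADP detected as luciferase signal via ADP-Glo.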

Assay [10] has the same target. Description: qHTS Assay for Inhibitors of CDC-like Kinase 4 (ADP-FP Assay) (AID 1795). Further: nearly all actives have a fitted effect of over 60% in size. Further: potency means the concentration at half of the fitted maximal effect. As to conditions: Transcreener ADP fluorescence polarization; series mostly up to 50 µM. In outline:
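Inhibition of ADP formation by 6.25 nM Clk4 is measured using 1 uM ATP and 100 uM RS repeat peptide over one hour. Produced ADP displaces a fluorescent tracer from antibody, lowering polarization.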

Assay [11] concerns the target Ubiquitin carboxyl-terminal hydrolase 1 (Homo sapiens) (UniProt O94782). The assay can be described thus: Inhibitors of USP1/UAF1: Pilot qHTS (AID 504865).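 Further: rhodamine fluorescence freed from ubiquitin-rhodamine substrate followed over time; top concentration of the series differs between compounds; on the % scale 0 is the no-effect control and ±100 the full control effect; nearly all actives have a fitted effect of over 35% in size.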 As to conditions: purified USP1/UAF1, Ub-rhodamine cleavage fluorescence; series mostly up to 54.9 µM. The essentials:
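Kinetic fluorescence assay: 1nM USP1/UAF1, 15 min compound preincubation, then 150nM Ub-Rho; 480/540 nm.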

Assay [12] is described as follows: Counterscreen qHTS for small molecule stabilizers of the endoplasmic reticulum resident proteome: GLuc-NoTag assay (AID 1508627).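 Further: SH-SY5Y cells given compound then 100 nM thapsigargin to empty ER calcium; 0% = thapsigargin alone and -100% = DMSO vehicle control.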 As to conditions: Gaussia luciferase NoTag secretion counterscreen, luminescence, thapsigargin 100 nM for final 4 h; series mostly up to 76.4 µM. In outline: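 Luminescence of Gaussia luciferase secreted into the medium (coelenterazine, 0.07x final, unlysed cells) was the read-out. Human SH-SY5Y neuroblastoma cells constitutively secreting untagged GLuc received compound for 19 h, then 100 nM thapsigargin for 4 h.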
(In general: A counterscreen serves to expose hits that act by an unwanted route or on another target.)

A short description of assay [13]: Confirmatory qHTS for small molecule stabilizers of the endoplasmic reticulum resident proteome: Secreted ER Calcium Modulated Protein (SERCaMP) assay (AID 1508628). Further: potency means the concentration at half of the fitted maximal effect; nearly all actives have a fitted effect of over 40% in size. As to conditions: SERCaMP secreted luciferase ER calcium/proteostasis reporter; series mostly up to 76.3 µM. In outline: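 We seeded SH-SY5Y-GLuc-SERCaMP cells, added compounds (three concentrations in the primary run, eleven up to 76.6 uM in confirmation), incubated 16 h, depleted ER calcium with thapsigargin, and read luciferase 4 h later.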

Assay [14] can be described thus: NFAT Signaling Pathway (AID 444; active means well fitted curve in either direction with a large enough effect, not every such curve was filed as active;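 further: carbachol stimulus at about its EC50 of 1 µM final; on the % scale 0 is the no-effect control and ±100 the full control effect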). To be noted: Jurkat NFAT-bla M1, carbachol, beta-lactamase ratio, 5 h; at 7.69 µM (top of the series) unless noted. In outline:
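Read-out: CCF4 FRET ratio (460 nm/530 nm) after 1 h RT dye loading, used for %activity and AC50 from titration series. Cells: Jurkat NFAT-β-lactamase/M1 line, treated with compound plus 1 uM carbachol for 5 h, 37 °C.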

Assay [15] is described as follows: Cell Viability qHTS for small molecule stabilizers of the endoplasmic reticulum resident proteome (AID 1508629). As to conditions: cell viability counter-screen, 100 nM thapsigargin for final 4 h.
Assay [16] deals with 3',5'-cyclic-AMP phosphodiesterase 4B (Homo sapiens) (UniProt Q07343). The assay can be described thus: qHTS Assay for Inhibitors of PDE-IV (AID 607; active means well fitted activation curve with a large enough effect in the main read-out, with a control signal flat, not every such curve was filed as active; further: % of control where 0% means no effect). To be noted: HEK293 ACTOne CNG channel cells, membrane potential fluorescence; series mostly up to 22.9 µM. In outline: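 Live HEK293 cells with a modified cyclic nucleotide-gated (CNG) channel report intracellular cAMP via membrane-potential dye fluorescence (ex 535/em 590 nm). Endogenous PDE-IV was targeted. Compounds were tested at up to 22.9 uM final; RO 20-1724 100 uM served as control.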
3',5'-cyclic-AMP phosphodiesterase 4B (Homo sapiens), sequence (Q07343 whole entry, looked up): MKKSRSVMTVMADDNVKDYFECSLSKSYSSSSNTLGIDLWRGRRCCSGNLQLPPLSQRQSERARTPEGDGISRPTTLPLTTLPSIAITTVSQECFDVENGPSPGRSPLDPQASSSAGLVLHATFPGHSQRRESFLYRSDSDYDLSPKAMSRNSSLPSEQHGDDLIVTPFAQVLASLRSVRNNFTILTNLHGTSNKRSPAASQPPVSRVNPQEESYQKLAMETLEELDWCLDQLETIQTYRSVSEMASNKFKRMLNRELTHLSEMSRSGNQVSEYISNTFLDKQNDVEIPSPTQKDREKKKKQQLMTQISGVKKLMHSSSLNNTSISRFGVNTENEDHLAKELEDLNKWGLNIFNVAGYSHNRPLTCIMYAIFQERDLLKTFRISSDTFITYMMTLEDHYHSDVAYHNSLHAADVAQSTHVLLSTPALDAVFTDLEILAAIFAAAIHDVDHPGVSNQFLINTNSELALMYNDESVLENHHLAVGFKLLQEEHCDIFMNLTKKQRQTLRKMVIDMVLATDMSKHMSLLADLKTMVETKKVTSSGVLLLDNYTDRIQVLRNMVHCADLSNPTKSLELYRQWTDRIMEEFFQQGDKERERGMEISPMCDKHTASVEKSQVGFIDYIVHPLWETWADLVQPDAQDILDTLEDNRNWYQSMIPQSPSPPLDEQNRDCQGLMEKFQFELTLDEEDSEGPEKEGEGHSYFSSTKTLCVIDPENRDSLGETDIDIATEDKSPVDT

In assay [17] the target is Cytochrome P450 1A2 (Homo sapiens) (UniProt P05177). The assay can be described thus: p450-cyp1a2 (AID 410; calls by dose curve; further: potency means the concentration at half of the fitted maximal effect). As to conditions: recombinant CYP1A2, luciferin-ME demethylation, luminescence; series mostly up to 57 µM. The essentials:
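Inhibition was calculated relative to 57 uM furafylline (full inhibition). The reaction used human CYP1A2 at 20nM with Luciferin-ME at its Km, 100uM, driven by an NADPH-regenerating system for 60 min at room temperature.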

The target of assay [18] is Cytochrome P450 3A4 (Homo sapiens) (UniProt P08684). Description: qHTS Assay for Inhibitors and Substrates of Cytochrome P450 3A4 (AID 884). Further: potency means the concentration at half of the fitted maximal effect; nearly all actives have a fitted effect of over 50% in size. To be noted: recombinant CYP3A4, Luciferin-PPXE luminescence; series mostly up to 57.1 µM. In outline: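 20 nM human CYP3A4 with 25 uM Luciferin-PPXE (at KM) in 200 mM KPO4, preincubated 10 min with compound; NADPH regeneration started a 60 min RT reaction. Luciferin detected by luminescence, normalized to 57 uM ketoconazole as full inhibition.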
Cytochrome P450 3A4 (Homo sapiens), sequence (P08684 whole entry, looked up): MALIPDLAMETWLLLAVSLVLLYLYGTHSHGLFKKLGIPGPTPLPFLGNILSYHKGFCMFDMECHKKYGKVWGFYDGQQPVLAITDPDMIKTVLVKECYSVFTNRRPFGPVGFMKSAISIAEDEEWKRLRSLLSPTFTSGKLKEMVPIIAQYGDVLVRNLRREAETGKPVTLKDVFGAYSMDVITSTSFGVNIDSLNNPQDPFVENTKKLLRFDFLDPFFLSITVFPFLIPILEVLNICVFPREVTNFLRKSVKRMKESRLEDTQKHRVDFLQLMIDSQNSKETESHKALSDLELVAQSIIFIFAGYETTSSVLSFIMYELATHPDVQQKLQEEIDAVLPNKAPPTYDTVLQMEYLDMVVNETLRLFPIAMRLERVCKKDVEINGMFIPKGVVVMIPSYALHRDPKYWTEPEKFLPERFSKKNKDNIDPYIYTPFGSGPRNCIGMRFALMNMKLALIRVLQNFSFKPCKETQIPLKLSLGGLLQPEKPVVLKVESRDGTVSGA

Assay [19] has the same target. Description: qHTS Assay for Activators of Cytochrome P450 3A4 (AID 885). Further: nearly all actives have a fitted effect of over 65% in size. As to conditions: recombinant CYP3A4, Luciferin-PPXE luminescence, 60 min; series mostly up to 57.1 µM. In outline: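 Quantitative HTS format: compounds preincubated with 20nM human CYP3A4 and Luciferin-PPXE substrate at KM, reaction started by NADPH regeneration, stopped after 60 min, luciferase luminescence read 20 min later.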

The target of assay [20] is Cytochrome P450 2D6 (Homo sapiens) (UniProt P10635). Description: qHTS Assay for Inhibitors and Substrates of Cytochrome P450 2D6 (AID 891). Further: potency means the concentration at half of the fitted maximal effect; nearly all actives have a fitted effect of over 60% in size. To be noted: recombinant CYP2D6, luciferin-ME EGE luminescence; series mostly up to 57.1 µM. The essentials:
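Human CYP2D6 (5 nM) with 30 uM Luciferin-ME EGE (at Km) in 100 mM KPO4, compound preincubated 10 min, then NADPH regeneration system for 60 min at room temperature. Luciferin read by luminescence; normalized to 1.43 uM quinidine.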

[21] abbreviates: measured here: cell count channel max response.
The mark [22] stands for this setting: measured here: lipid channel max response.

Results filed as inconclusive are left out. The source made the active and inactive calls. Unless noted, the call rests on the fitted dose curve; in most records, active means well fitted curve in the direction sought with a large enough effect; inconclusive means small, poorly fitted or top-dose-only effect, or another doubt; inactive means no such curve, though single readings can be large; an effect the other way counts as inactive or inconclusive.

Cytochrome P450 1A2 (Homo sapiens), sequence (P05177 whole entry, looked up): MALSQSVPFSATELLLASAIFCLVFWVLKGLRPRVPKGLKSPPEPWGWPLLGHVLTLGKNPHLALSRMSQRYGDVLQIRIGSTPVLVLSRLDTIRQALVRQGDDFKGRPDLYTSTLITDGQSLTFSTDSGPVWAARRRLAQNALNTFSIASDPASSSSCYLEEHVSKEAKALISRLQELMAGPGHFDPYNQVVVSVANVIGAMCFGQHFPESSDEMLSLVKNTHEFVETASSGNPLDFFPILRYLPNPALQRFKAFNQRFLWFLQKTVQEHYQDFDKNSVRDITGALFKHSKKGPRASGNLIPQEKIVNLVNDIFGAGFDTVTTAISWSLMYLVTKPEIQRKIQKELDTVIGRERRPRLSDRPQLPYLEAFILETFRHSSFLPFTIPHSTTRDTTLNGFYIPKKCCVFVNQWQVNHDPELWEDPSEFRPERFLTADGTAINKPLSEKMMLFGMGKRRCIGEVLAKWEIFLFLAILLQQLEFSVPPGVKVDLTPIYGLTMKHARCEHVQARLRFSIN
Lysosomal acid glucosylceramidase (Homo sapiens), sequence (P04062 whole entry, looked up): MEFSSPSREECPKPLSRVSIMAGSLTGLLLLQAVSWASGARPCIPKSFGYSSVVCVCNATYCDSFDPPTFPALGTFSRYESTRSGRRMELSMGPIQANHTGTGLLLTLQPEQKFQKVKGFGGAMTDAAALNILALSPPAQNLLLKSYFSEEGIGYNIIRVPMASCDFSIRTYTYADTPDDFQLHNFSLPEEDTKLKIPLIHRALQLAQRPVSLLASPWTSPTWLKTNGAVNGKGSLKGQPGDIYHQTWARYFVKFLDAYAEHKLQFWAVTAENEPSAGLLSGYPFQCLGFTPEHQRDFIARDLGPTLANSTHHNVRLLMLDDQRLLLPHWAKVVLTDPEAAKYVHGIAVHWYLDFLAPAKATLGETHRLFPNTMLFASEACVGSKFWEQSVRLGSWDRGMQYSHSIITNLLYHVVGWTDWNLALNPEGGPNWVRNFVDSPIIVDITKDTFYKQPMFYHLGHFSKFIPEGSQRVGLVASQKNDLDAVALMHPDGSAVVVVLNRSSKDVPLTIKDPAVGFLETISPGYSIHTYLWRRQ
Ubiquitin carboxyl-terminal hydrolase 1 (Homo sapiens), sequence (O94782 whole entry, looked up): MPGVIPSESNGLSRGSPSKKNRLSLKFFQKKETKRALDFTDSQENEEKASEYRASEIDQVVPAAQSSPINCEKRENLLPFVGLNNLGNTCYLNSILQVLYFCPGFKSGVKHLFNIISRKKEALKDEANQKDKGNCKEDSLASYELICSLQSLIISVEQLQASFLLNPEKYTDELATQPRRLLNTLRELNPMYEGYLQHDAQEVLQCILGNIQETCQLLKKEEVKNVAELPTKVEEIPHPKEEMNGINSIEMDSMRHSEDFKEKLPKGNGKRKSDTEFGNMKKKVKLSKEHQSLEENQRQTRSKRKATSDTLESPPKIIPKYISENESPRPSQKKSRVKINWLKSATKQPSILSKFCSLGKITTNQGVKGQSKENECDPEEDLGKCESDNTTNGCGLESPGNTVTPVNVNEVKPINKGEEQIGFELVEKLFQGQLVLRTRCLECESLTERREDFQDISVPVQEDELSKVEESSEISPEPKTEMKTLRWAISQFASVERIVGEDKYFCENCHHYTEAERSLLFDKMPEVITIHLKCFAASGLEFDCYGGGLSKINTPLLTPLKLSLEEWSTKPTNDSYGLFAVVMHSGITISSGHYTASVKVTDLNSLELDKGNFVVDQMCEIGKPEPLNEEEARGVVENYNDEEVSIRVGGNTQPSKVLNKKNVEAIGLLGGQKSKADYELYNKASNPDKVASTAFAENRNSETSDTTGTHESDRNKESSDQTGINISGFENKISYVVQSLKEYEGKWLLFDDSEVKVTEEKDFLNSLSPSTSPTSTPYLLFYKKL
Cytochrome P450 2D6 (Homo sapiens), sequence (P10635 whole entry, looked up): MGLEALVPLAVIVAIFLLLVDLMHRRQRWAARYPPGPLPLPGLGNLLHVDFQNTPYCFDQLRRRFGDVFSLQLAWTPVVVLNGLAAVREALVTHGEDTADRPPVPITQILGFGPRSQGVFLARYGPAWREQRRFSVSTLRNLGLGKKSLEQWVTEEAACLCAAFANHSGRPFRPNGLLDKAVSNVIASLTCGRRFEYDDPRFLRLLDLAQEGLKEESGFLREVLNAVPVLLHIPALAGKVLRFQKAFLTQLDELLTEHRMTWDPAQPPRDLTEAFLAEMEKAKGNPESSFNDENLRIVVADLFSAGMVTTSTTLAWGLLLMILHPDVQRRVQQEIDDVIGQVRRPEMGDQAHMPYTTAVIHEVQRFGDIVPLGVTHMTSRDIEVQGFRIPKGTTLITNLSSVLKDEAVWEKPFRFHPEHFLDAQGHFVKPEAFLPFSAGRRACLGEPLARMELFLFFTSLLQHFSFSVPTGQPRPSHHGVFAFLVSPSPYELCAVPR

`CN1CCN(c2nc(-c3ccc4c(c3)OCO4)nc3ccccc23)CC1`: the Potency in assay [1] was > 11.4 µM (inactive); in assay [4], > 46 µM (inactive); in [5] it was > 46 µM (inactive); in [8], 17.8 µM (active); in assay [9] it was 15.8 µM (active); in assay [10], 14.1 µM (active). Also, the Potency in assay [13] was 20 µM (active). The activity change, negative = inhibition in assay [2] was 21.8% (inactive); in [7], 8.71% (inactive). For the same molecule, in assay [3], the activity, negative = inhibition is -4.65% (inactive). Besides, the result in assay [6] was inactive. In addition, the max response in assay [7] (setting [21]) was 28%; in assay [7] (setting [22]), 35.9%. Moreover, the Potency entry in [11] and in [12] was “inactive” in each case.

`CN(C)c1ncc2nc(CCc3ccccc3)c(=O)n(C[C@H]3CCCO3)c2n1`: the Potency was > 11.4 µM (inactive) in assay [1], > 9.22 µM (inactive) in assay [4], > 46 µM (inactive) in assay [5] and 39.8 µM (active) in [13]. Further, the figures for the activity change, negative = inhibition in assay [2] and in assay [14] were -3.01% (inactive) and -1.26% (inactive), respectively. In addition, the activity, negative = inhibition in assay [3] was 1.42% (inactive). Moreover, in [6], the result was inactive. The Potency result in [12] is “inactive”. In addition, the max response in [15] was 23.4% (inactive).

For the molecule `COc1ccc(Oc2ncc3nc(-c4cc(F)cc(F)c4)c(=O)n(CCC#N)c3n2)cc1`, the Potency was > 11.4 µM (inactive) in [1], > 9.22 µM (inactive) in assay [4], > 46 µM (inactive) in assay [5] and 31.6 µM (active) in assay [13]. For the same molecule, the figures for the activity change, negative = inhibition in assay [2] and in [14] were -6.65% (inactive) and -14.9% (inactive), respectively. The activity, negative = inhibition in assay [3] is -11.4% (inactive). Besides, the Potency entry in [16] and in assay [12] was “inactive” throughout. Moreover, the max response in assay [15] is -0.74% (inactive).

For `CCNc1ncc2nc(CCc3ccccc3)c(=O)n(-c3ccccc3)c2n1`, the Potency in assay [1] is > 11.4 µM (inactive); in assay [17], 1.26 µM (active); in assay [5] it was > 46 µM (inactive); in [18], 5.01 µM (active); in assay [13], 35.5 µM (active). Besides, the results for the activity change, negative = inhibition in assay [2] and in assay [14] were -30.4% (inactive) and -2.92% (inactive), respectively. For the same molecule, in assay [3], the activity, negative = inhibition was 16.3% (inactive). For the same molecule, the molecule was called inactive in assay [6]. Further, the Potency result in [19] and in [12] was “inactive” throughout. The max response in assay [15] was 16.3% (inactive).

`c1cncc(-c2nc(N3CCNCC3)c3ccccc3n2)c1`: the Potency in assay [1] is > 11.4 µM (inactive); in assay [17] it was 2.51 µM (active); in [4], > 46 µM (inactive); in assay [5] it was > 46 µM (inactive); in [20] it was 7.94 µM (active); in assay [13], 22.4 µM (active). Besides, the activity change, negative = inhibition in assay [2] is 8.36% (inactive); in [14], 7.65% (inactive). The activity, negative = inhibition in assay [3] was 4.77% (inactive). Further, the result in [6] was inactive. The Potency entry in [16], in assay [19], in assay [11] and in assay [12] was “inactive” throughout. In [15], the max response is 15.1% (inactive).

Consider `Cc1nc2cnc(N3CCNCC3)nc2n(Cc2cccs2)c1=O`, for which the Potency is > 11.4 µM (inactive) in assay [1]; 0.631 µM (active) in assay [17]; > 9.22 µM (inactive) in assay [4]; > 46 µM (inactive) in [5]; 3.16 µM (active) in assay [18]; 25.1 µM (active) in [13]. For the same molecule, the activity change, negative = inhibition is -0.143% (inactive) in assay [2], 6.53% (inactive) in assay [14] and 6.29% (inactive) in assay [7]. Moreover, in [3], the activity, negative = inhibition is 3.44% (inactive). Moreover, the result in assay [6] was inactive. Also, the Potency result in assay [16], in assay [8], in [9], in assay [10], in [11] and in assay [12] was “inactive” in each case. Besides, the values for the max response in assay [7] (setting [21]), in assay [7] (setting [22]) and in assay [15] were 24.4%, 28.9% and 3.08% (inactive), respectively.
